Compound activity (PubChem)
An excerpt weighted towards active compounds, which were near 1.1% of everything screened.
Mtb BioA inh: BioA (M. tuberculosis) enzyme inhibition; purified M. tuberculosis BioA enzyme, plate reader; inhibition, % at 9.99 µM; 360,000 tested, 0.096% active; in the data active = inhibition above about 40%; inconclusive = no clear call, values can overlap the other calls
Y pestis TopoI: inhibitors of Yersinia pestis topoisomerase I; Y. pestis Topo-I cleavage product accumulation, plate reader; activity, % at 10 µM; 360,000 tested, 0.064% active; in the data active = activity above about 50%, passing the limit was not always enough; inconclusive = no clear call, values can overlap the other calls
PrP 5UTR inh: suppresses PrP 5' UTR mRNA reporter expression; cell-based PrP 5' UTR mRNA reporter, plate reader; inhibition, % (concentration not given with the values); 340,000 tested, 0.35% active; in the data active = inhibition above about 52%; note: 0 = median of the neutral control wells
FadD28 FP inh: blocks FadD28 binding to the bisubstrate probe | inhibition, % at 12.5 µM | fluorescence polarization | AID 588549 | 360,000 tested, 0.22% active; in the data active = inhibition above about 8.5%, passing the limit was not always enough; inconclusive = no clear call, values can overlap the other calls
PfHsp40 yeast: rescue of PfHsp40-mediated yeast toxicity | 340,000 tested, 0.68% active | growth rescue, % at 12.5 µM | S. cerevisiae expressing PfHsp40, growth rescue, ATP luminescence; in the data active = growth rescue above about 28%, passing the limit was not always enough; inconclusive = no clear call, values can overlap the other calls;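 note: yeast W303a lacking pdr1 and pdr3 grown in galactose medium; growth measured after three days at 30 °C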
* marks the source's active call; other numbers are inactive results; ? = inconclusive; / = no result given.

SMILES	Mtb BioA inh	Y pestis TopoI	PrP 5UTR inh	FadD28 FP inh	PfHsp40 yeast
COC(=O)C[C@H]1CC[C@@H]2[C@H](COc3ccc(NC(=O)c4ccc(F)c(F)c4)cc3C(=O)N2C)O1	3.6	/	/	/	/
COc1ccc(-c2nsc3c(N4CCN(S(=O)(=O)c5ccccc5F)CC4)ncnc23)cc1	0.8	1.3	-16.6	-2.7	0.5
CCCn1c(=O)c(C(=O)NCCc2ccc(OC)c(OC)c2)c(O)c2ccccc21	-0.9	1.2	-22.5	-2.2	191.8*
Cc1cccc(C)c1NC(=O)c1nc(S(=O)(=O)Cc2ccccc2)ncc1Cl	0.7	10.9	-28.8	-3.1	98.0*
Cc1cc(C(=O)COC(=O)Cc2n[nH]c(=O)c3ccccc23)c(C)n1-c1cccc(C(F)(F)F)c1	0.8	66.9*	-9.3	-5.2	95.6*
O=C(COC(=O)C1CCN(c2ccc(C(F)(F)F)cn2)CC1)c1ccccc1Cl	-0.2	51.7*	-21.0	0.9	0.7
O=c1c2ccccc2oc2cc(C#Cc3ccccn3)ccc12	0.6	-2.8	-35.1	-4.5	0.3
CNC(=O)c1nnsc1S(=O)(=O)c1ccc(Cl)cc1	-0.2	6.6	-2.2	-0.8	209.1*
O=C(c1ccccc1)N1N=C(c2ccccc2)CC1(O)C(F)(F)F (configuration not stated)	/	2.3	-9.4	-1.6	1.4
O=c1c(O)cccc2cc(O)c(O)c(O)c12	-3.7	-23.9	8.3	16.0*	626.7*
CC(C)(C)C1CCc2[nH]c3ccccc3c(=O)c2C1 (configuration not stated)	0.8	3.2	-28.8	0.4	102.2*
O=C(CN1C(=O)c2ccccc2C1=O)N(CCO)Cc1ccccc1	-0.2	-2.9	-7.8	22.5*	0.0
COc1ccc(-c2noc(CCC(=O)Nc3ccc4c(c3)OCCO4)n2)cc1	-0.6	3.0	-7.6	-2.7	10.1
CC(=O)Nc1ccc(SCC(=O)c2c(N)n(Cc3ccccc3)c(=O)n(C)c2=O)cc1	-0.9	6.2	-8.7	0.9	0.3
CN(C)S(=O)(=O)Oc1cccc(C(=O)Nc2ccc(Cl)cc2)c1	1.1	3.5	-124.2	-6.1	353.2*
CCCC(=O)Nc1ccc2c(c1)OC[C@H](C)N(Cc1ccccc1F)C[C@@H](C)[C@H](OC)CN(C)C2=O	5.9	/	/	/	/
COc1ccc(C=O)cc1OS(=O)(=O)c1ccc(NC(C)=O)cc1	/	-2.4	-3.8	-2.3	41.6*
O=C(Cn1c(=O)oc2ccccc21)Nc1nc(-c2ccccc2)cs1	-0.7	13.9	-22.2	0.7	-0.2
C/C=C/c1ccc2c(c1)O[C@@H](CN(C)C(=O)CN1CCOCC1)[C@@H](C)CN([C@H](C)CO)S2(=O)=O	2.1	/	/	/	/
CC(=O)Nc1ccc(C=NNc2ccc([N+](=O)[O-])cc2S(=O)(=O)Nc2ccccc2C(=O)O)cc1	2.7	-14.0	6.2	-10.2	2.4
O=S(=O)(c1cccc(F)c1)N1CC[C@@H]2[C@H](CO)Nc3ccc(C#Cc4cccc(F)c4)cc3[C@@H]21	2.6	/	/	/	/
COCC#Cc1ccc2c(c1)O[C@@H](CN(C)CC1CCOCC1)[C@@H](C)CN([C@H](C)CO)S2(=O)=O	-1.1	/	/	/	/
CC(NC(=O)COC(=O)/C=C/c1ccc(Cl)cc1)c1ccccc1 (configuration not stated)	0.0	16.1	-13.0	-1.4	31.5*
C[C@H](CO)N1C[C@H](C)[C@H](CN(C)Cc2ccc(-c3ccccc3)cc2)Oc2ccc(NC(=O)CCCN(C)C)cc2CC1=O	-1.8	/	/	/	/
COCC(=O)NCc1ccc2c(c1)cc(C)n2C	/	-7.3	-1.0	-0.4	-0.6
SMILES	Mtb BioA inh	Y pestis TopoI	PrP 5UTR inh	FadD28 FP inh	PfHsp40 yeast
c1c[nH]c(CN2CCN(Cc3ncc[nH]3)CC2)n1	-0.3	1.2	-16.3	0.3	383.8*
CCCNC(=O)N(C)C[C@@H]1Oc2ncc(C#CCC(C)C)cc2C(=O)N([C@@H](C)CO)C[C@H]1C	3.2	/	/	/	/
Cc1ccc(-c2csc(NS(=O)(=O)c3cccc(F)c3)n2)o1	3.0	7.2	-13.5	16.1*	-0.2
CN(C)c1ccc(C(C[N+](=O)[O-])c2c(N)n(C)c(=O)n(C)c2=O)c(F)c1C#N (configuration not stated)	1.6	8.7	-15.3	0.8	140.2*
CCn1c(SCC(=O)Nc2ccc(NC(C)=O)cc2)nc2c([nH]c3ccccc32)c1=O	-1.7	3.6	-8.2	-1.4	40.8*
CC(C)(C)c1ccc(C(=O)Nc2sc3c(c2C(=O)O)CCC3)cc1	/	-1.3	14.3	14.1*	1.7
O=C(C[C@@H]1CC[C@H]2[C@@H](COC[C@@H](O)CN2C(=O)c2ccccc2F)O1)N1CCCCC1	-2.1	/	/	/	/
CCCCCCCCCCCCCC(=O)NO	/	-6.3	-2.7	-3.2	264.3*
O=S(=O)(O)c1cc(O)c2c(O)c(N=Nc3cc(Cl)ccc3O)c(S(=O)(=O)O)cc2c1	5.2	65.0*	-3.1	?	15.9
CCn1nnnc1NCc1ccc(SC)cc1	-1.0	0.7	-14.9	-4.0	38.6*
C/C=C/c1cnc2c(c1)C(=O)N([C@@H](C)CO)C[C@H](C)[C@@H](CN(C)C(=O)NC1CCCC1)O2	8.5	/	/	/	/
CCOc1ccc(-n2c(O)c(/C=N/NC(=O)C3COc4ccccc4O3)c3ccccc3c2=O)cc1 (configuration not stated)	1.7	-3.8	-28.0	?	302.7*
C[C@@H]1CN([C@@H](C)CO)C(=O)c2cccc(NC(=O)c3nc4ccccc4s3)c2O[C@H]1CN(C)S(=O)(=O)c1ccc(F)cc1	-2.4	/	/	/	/
CCN(CC)S(=O)(=O)c1cccc(C(=O)NCC(c2ccccc2)N(C)C)c1 (configuration not stated)	/	16.5	-0.3	1.4	96.9*
CCCCCCC(=O)O	-0.8	0.7	-3.1	-2.3	-0.9
O=C(O)c1ccccc1NS(=O)(=O)c1ccc(NNC(=S)Nc2ccc(OC(F)F)cc2)c([N+](=O)[O-])c1	/	-6.8	-11.9	55.4*	0.4
O=C1C=CC(=O)N1c1ccc2c(c1)Cc1cc(F)ccc1-2	0.2	2.1	-14.4	-1.8	3.0
CC(C)COc1ccc(S(=O)(=O)n2cc(F)c(=O)[nH]c2=O)cc1	/	8.2	-3.3	1.2	35.7*
Clc1ccc(-c2n[nH]c3c2CCCC3)cc1	/	6.8	-41.0	-5.1	-0.7
Nc1nnc(CCS(=O)(=O)c2cc(Cl)ccc2Cl)s1	/	-0.7	-22.4	-1.6	-0.7
N#C/C(=C/c1ccco1)C(N)=S	/	7.7	-3.7	14.8*	0.1
O=C(Nc1cccc(Cl)c1)c1ccc2c(c1)OCCO2	2.7	-4.4	-86.1	-1.9	80.8*
O=[N+]([O-])c1ccc(-c2nnc(-c3ccccc3)c(NCCCO)n2)cc1	/	-11.1	-9.8	-4.4	-0.5
